Results taken from PubChem BioAssay AID1159580 (chemical genetic matrix, 2015).
Hit rate of the full screen: of about 5,500 compounds, about 2,000 (36%) were called active. Another 18% or so got no clear call; they are omitted. Rule as the data show it: active = normalized growth mostly below about 0.91 (no sharp cut-off); inconclusive = no clear call, values can overlap the other calls; inactive = mostly above about 0.92. The list shows a part of the results.

Test: chemical genetic growth profiling, strain panel (AID 1159580);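 also: tested at 20 µM; growth read once vehicle control cultures reached saturation at 30 °C; 1 = growth at the plate median or of vehicle wells; lower values mean less growth of the strain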
Settings: growth OD

Measured: normalized growth

CN[C@@H]1[C@H](OC2[C@H](O[C@H]3[C@H](O)[C@@H](O)[C@H](N=C(N)N)[C@@H](O)[C@@H]3N=C(N)N)O[C@@H](C)[C@]2(O)C=O)O[C@@H](CO)[C@H](O)[C@H]1O (stereo not given in full)
inactive: S. cerevisiae deletion strains, locus YKL009W, strain mrt4, active compounds read low 1.03 | S. cerevisiae deletion strains, locus YKL068W, active compounds read low 1 | S. cerevisiae deletion strains, locus YKL085W, strain MDH1 (second series), active compounds read low 1 | S. cerevisiae deletion strains, locus YKL085W, strain MDH1, active compounds read low 1 | S. cerevisiae deletion strains, locus YKL160W, strain elf1, active compounds read low 1.02 | S. cerevisiae deletion strains, locus YKL190W, strain CNB1, active compounds read low 0.997 | S. cerevisiae deletion strains, locus YKR001C, strain vps1, active compounds read low 1.01 | S. cerevisiae deletion strains, locus YKR026C, strain gcn3, active compounds read low 1 | S. cerevisiae deletion strains, locus YKR091W, strain srl3, active compounds read low 1.01 | S. cerevisiae deletion strains, locus YLL001W, strain dnm1, active compounds read low 1.03 | S. cerevisiae deletion strains, locus YLL026W, active compounds read low 1.02 | S. cerevisiae deletion strains, locus YLL041C, strain sdh2, active compounds read low 1 | S. cerevisiae deletion strains, locus YLR027C, strain aat2, active compounds read low 1.02 | S. cerevisiae deletion strains, locus YLR039C, strain RIC1, active compounds read low 0.997 | S. cerevisiae deletion strains, locus YLR058C, strain SHM2, active compounds read low 1.01 | S. cerevisiae deletion strains, locus YLR102C, strain apc9, active compounds read low 1.01 | S. cerevisiae deletion strains, locus YLR113W, strain HOG1, active compounds read low 0.964 | S. cerevisiae deletion strains, locus YLR221C, strain rsa3, active compounds read low 0.989 | S. cerevisiae deletion strains, locus YLR258W, strain gsy2, active compounds read low 0.991 | S. cerevisiae deletion strains, locus YLR262C, strain YPT6 (second series), active compounds read low 1.04 | S. cerevisiae deletion strains, locus YLR262C, strain YPT6, active compounds read low 1.01 | S. cerevisiae deletion strains, locus YLR268W, strain sec22, active compounds read low 1 | S. cerevisiae deletion strains, locus YLR320W, strain mms22, active compounds read low 0.969 | S. cerevisiae deletion strains, locus YLR330W, strain CHS5, active compounds read low 1 | S. cerevisiae deletion strains, locus YLR342W, strain FKS1 (second series), active compounds read low 1.01 | S. cerevisiae deletion strains, locus YLR342W, strain FKS1, active compounds read low 1.04 | S. cerevisiae deletion strains, locus YLR357W, strain rsc2, active compounds read low 1.02 | S. cerevisiae deletion strains, locus YLR370C, strain arc18, active compounds read low 1.02 | S. cerevisiae deletion strains, locus YLR371W, strain rom2, active compounds read low 1.01 | S. cerevisiae deletion strains, locus YLR384C, strain iki3, active compounds read low 1.01 | S. cerevisiae deletion strains, locus YLR418C, strain cdc73, active compounds read low 1.02 | S. cerevisiae deletion strains, locus YML016C, strain PPZ1, active compounds read low 1.02 | S. cerevisiae deletion strains, locus YML032C, strain rad52, active compounds read low 1.01 | S. cerevisiae deletion strains, locus YML120C, strain ndi1, active compounds read low 1.02 | S. cerevisiae deletion strains, locus YML124C, strain tub3, active compounds read low 1.02 | S. cerevisiae deletion strains, locus YMR058W, strain fet3, active compounds read low 1.02 | S. cerevisiae deletion strains, locus YMR078C, strain ctf18, active compounds read low 1.02 | S. cerevisiae deletion strains, locus YMR125W, strain sto1, active compounds read low 0.969 | S. cerevisiae deletion strains, locus YMR129W, active compounds read low 1 | S. cerevisiae deletion strains, locus YMR205C, strain PFK2, active compounds read low 1.02 | S. cerevisiae deletion strains, locus YMR223W, strain ubp8, active compounds read low 1.02 | S. cerevisiae deletion strains, locus YMR231W, strain pep5, active compounds read low 0.997 | S. cerevisiae deletion strains, locus YMR263W, strain SAP30, active compounds read low 1.01 | S. cerevisiae deletion strains, locus YMR307W, strain GAS1, active compounds read low 0.965 | S. cerevisiae deletion strains, locus YNL067W, strain RPL9B, active compounds read low 1.01 | S. cerevisiae deletion strains, locus YNL071W, strain lat1, active compounds read low 0.992 | S. cerevisiae deletion strains, locus YNL128W, strain TEP1, active compounds read low 1.01 | S. cerevisiae deletion strains, locus YNL153C, strain GIM3, active compounds read low 1.01 | S. cerevisiae deletion strains, locus YNL183C, strain NPR1, active compounds read low 0.938 | S. cerevisiae deletion strains, locus YNL209W, strain ssb2, active compounds read low 0.998 | S. cerevisiae deletion strains, locus YNL233W, strain BNI4, active compounds read low 1.01 | S. cerevisiae deletion strains, locus YNL248C, strain rpa49, active compounds read low 0.962 | S. cerevisiae deletion strains, locus YNL250W, strain rad50, active compounds read low 1.02 | S. cerevisiae deletion strains, locus YNL271C, strain bni1, active compounds read low 1.01 | S. cerevisiae deletion strains, locus YNL298W, strain CLA4, active compounds read low 1.02 | S. cerevisiae deletion strains, locus YNL307C, strain MCK1, active compounds read low 1.02 | S. cerevisiae deletion strains, locus YNL322C, strain KRE1 (second series), active compounds read low 1 | S. cerevisiae deletion strains, locus YNR049C, strain mso1, active compounds read low 0.999 | S. cerevisiae deletion strains, locus YNR052C, strain pop2, active compounds read low 1 | S. cerevisiae deletion strains, locus YOL006C, strain TOP1, active compounds read low 1.01 | S. cerevisiae deletion strains, locus YOL012C, strain htz1 1.07 | S. cerevisiae deletion strains, locus YOL147C, strain pex11, active compounds read low 1.01 | S. cerevisiae deletion strains, locus YOR001W, strain rrp6, active compounds read low 1.04 | S. cerevisiae deletion strains, locus YOR061W, strain CKA2, active compounds read low 1.01 | S. cerevisiae deletion strains, locus YOR069W, strain VPS5, active compounds read low 1.01 | S. cerevisiae deletion strains, locus YOR070C, strain gyp1, active compounds read low 0.987 | S. cerevisiae deletion strains, locus YOR080W, strain dia2, active compounds read low 1 | S. cerevisiae deletion strains, locus YOR083W, strain WHI5, active compounds read low 0.989 | S. cerevisiae deletion strains, locus YOR106W, strain vam3, active compounds read low 1.03 | S. cerevisiae deletion strains, locus YOR136W, strain idh2, active compounds read low 1.02 | S. cerevisiae deletion strains, locus YOR144C, strain elg1, active compounds read low 1.02 | S. cerevisiae deletion strains, locus YOR184W, strain ser1, active compounds read low 1.03 | S. cerevisiae deletion strains, locus YOR231W, strain MKK1, active compounds read low 0.979 | S. cerevisiae deletion strains, locus YOR265W, strain rbl2, active compounds read low 1.01 | S. cerevisiae deletion strains, locus YOR270C, strain vph1, active compounds read low 1.02 | S. cerevisiae deletion strains, locus YOR290C, strain snf2, active compounds read low 0.977 | S. cerevisiae deletion strains, locus YOR316C, strain cot1, active compounds read low 1.01 | S. cerevisiae deletion strains, locus YPL051W, strain arl3, active compounds read low 1.01 | S. cerevisiae deletion strains, locus YPL055C, strain LGE1, active compounds read low 1.01 | S. cerevisiae deletion strains, locus YPL078C, strain atp4, active compounds read low 1.04 | S. cerevisiae deletion strains, locus YPL106C, strain sse1, active compounds read low 0.987 | S. cerevisiae deletion strains, locus YPL240C, strain hsp82, active compounds read low 1.01 | S. cerevisiae deletion strains, locus YPL241C, strain CIN2, active compounds read low 1 | S. cerevisiae deletion strains, locus YPL256C, strain CLN2, active compounds read low 0.976 | S. cerevisiae deletion strains, locus YPR119W, strain clb2, active compounds read low 1.01 | S. cerevisiae deletion strains, locus YPR141C, strain kar3, active compounds read low 1.01 | S. cerevisiae deletion strains, locus YPR163C, strain tif3, active compounds read low 1.02 | S. cerevisiae deletion strains, locus YPR167C, strain met16, active compounds read low 1.02 | S. cerevisiae deletion strains, strain wtn01, active compounds read low 1.01 | S. cerevisiae strains, strain wild type, active compounds read low 1.01
